Only some compounds are listed: those with a hit (about 12% of all), similar ones and a draw of the others.
HP1b chromo inh = HTS for Inhibitors of HP1-beta Chromodomain Interactions with Methylated Histone Tails. Chromobox protein homolog 1 (Homo sapiens), P83916. AlphaScreen HP1-beta / biotin-H3K9me3 peptide binding. Potency, µM (top dose mostly 114 µM), actives largely listed as inhibitors. actives 0.56% (n = 390,000). AID 540317, 2011; further: nearly all actives have a fitted effect of over 70% in size
Target sequence (P83916 whole entry, looked up): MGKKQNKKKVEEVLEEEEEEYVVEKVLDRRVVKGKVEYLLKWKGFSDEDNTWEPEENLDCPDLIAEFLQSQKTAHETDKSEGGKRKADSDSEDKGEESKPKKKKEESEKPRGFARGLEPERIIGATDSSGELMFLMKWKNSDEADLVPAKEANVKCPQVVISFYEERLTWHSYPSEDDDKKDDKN
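AlphaScreen: HP1-beta (50 nM) preformed 30 min with biotin-H3(1-18)K9me3 peptide (50 nM) in PBS pH 7.4, 0.01% Tween-20. Compound added for 30 min at RT, then streptavidin donor/nickel chelate acceptor beads (10 ug/mL) for 30 min.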
G9a block = qHTS Assay for Inhibitors of Histone Lysine Methyltransferase G9a; G9a H3K9 monomethylation, AlphaScreen, 2 h; Potency, µM (doses to about 102 µM), usual class: inhibitors; Histone-lysine N-methyltransferase EHMT2 (Homo sapiens), Q96KQ7; actives 8.8% (n = 350,000); further: nearly all actives have a fitted effect of over 75% in size
Target sequence (Q96KQ7 913-1193 limits assumed): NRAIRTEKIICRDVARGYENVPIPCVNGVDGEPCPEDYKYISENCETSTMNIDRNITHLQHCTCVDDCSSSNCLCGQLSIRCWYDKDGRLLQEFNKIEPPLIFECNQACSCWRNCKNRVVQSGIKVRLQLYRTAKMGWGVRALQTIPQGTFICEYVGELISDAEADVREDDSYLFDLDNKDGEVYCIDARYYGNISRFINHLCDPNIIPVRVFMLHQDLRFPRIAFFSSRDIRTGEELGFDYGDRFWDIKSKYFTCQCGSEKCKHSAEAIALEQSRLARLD
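Step 1: enzyme (final 20 nM) with compound, 15 min RT. Step 2: substrate peptide 500 nM and SAM 20 uM, 2 h RT. Step 3: anti-H3K9me1 antibody and AlphaScreen beads, 10 min, then plate read.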
JMJD2A Tudor inh = qHTS Assay for Inhibitors of JMJD2A-Tudor Domain | Lysine-specific demethylase 4A (Homo sapiens), O75164 | actives 4.4% (n = 390,000) | AlphaScreen JMJD2A-Tudor / H3K4me3 peptide binding | Potency, µM (titrated, usually from 114 µM), most hits filed as inhibitors | AID 504339, 2011; further: nearly all actives have a fitted effect of over 50% in size
Sfp PPTase inh = qHTS Assay for Inhibitors of Bacillus subtilis Sfp phosphopantetheinyl transferase (PPTase) | 4'-phosphopantetheinyl transferase ffp (Bacillus subtilis), Q9F4F7 | Biochemical Sfp PPTase activity, qHTS | Potency, µM, usual class: inhibitors | actives 3.5% (n = 310,000) | AID 1490, 2009;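 further: the enzyme is Sfp with the accession as filed and its product quenches rhodamine fluorescence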
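Buffer: 50 mM Hepes-Na pH 7.6, 10 mM MgCl2, 0.01% Nonidet P-40, 0.01% BSA. Enzyme 15 nM, pre-exposed to compound 15 min; substrates then added and fluorescence change tracked over 30 min.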
BAZ2B inh = qHTS Assay for Inhibitors of BAZ2B; Potency, µM (top dose mostly 114 µM), most hits filed as inhibitors; Bromodomain adjacent to zinc finger domain protein 2B (Homo sapiens), Q9UIF8; actives 4.4% (n = 360,000); AlphaScreen BAZ2B-H3K14Ac peptide displacement; further: nearly all actives have a fitted effect of over 60% in size
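Compounds, titrated to a top concentration of 110 uM, were incubated 30 min at room temperature with preformed BAZ2B/acetyl-K14 H3 peptide complex (50 nM each). Proximity signal was measured by AlphaScreen after 20 min with beads.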
Of the large screens only hits and unclear results are named; the others gave an inactive call. The call rests on the fitted dose curve; in most records, active means well fitted curve in the direction sought with a large enough effect; inconclusive means small, poorly fitted or top-dose-only effect, or another doubt; inactive means no such curve, though single readings can be large; an effect the other way counts as inactive or inconclusive.

O=C(NCCCO)c1ccc2[nH]c3ccccc3c2c1	none
O=C(NC1CCCC1)C(c1ccccc1)N(Cc1ccc(F)cc1)C(=O)c1csnn1 (centres undefined)	none
CCc1ccc(-c2cn3nc(CC)sc3n2)cc1	none (no result: Sfp PPTase inh)
O=C(C1CCCO1)N1CCN(c2ccc(F)cc2)CC1 (centres undefined)	none
Cc1ccc(Nc2ncccc2C(N)=O)cc1	none
CCOC(=O)c1sc(-c2ccccc2)cc1N	none
Cc1cccc(NC(=O)CCNC(=O)c2ccc(Br)cc2)c1	none
OC[C@@H](O)C(O[C@@H]1O[C@@H](CO)[C@H](O)[C@H](O)[C@H]1O)[C@H](O)[C@@H](O)CO (some centres undefined)	none (no result: HP1b chromo inh, JMJD2A Tudor inh, BAZ2B inh)
Cc1ccc(C)c(N2CCN(S(=O)(=O)c3c(C(=O)N4CCCCC4)c(C)n(C)c3C)CC2)c1	G9a block 79.4µM, JMJD2A Tudor inh inconclusive, BAZ2B inh inconclusive
Cc1nn(-c2ccc(N3CCCC3)nn2)c(C)c1CCC(=O)Nc1ccc(F)c(Cl)c1	JMJD2A Tudor inh inconclusive (no result: Sfp PPTase inh)
CC(C)[C@H](NC(=O)C1CC(=O)N(c2ccc3c(c2)OCO3)C1)C(=O)NC1CCCC1 (some centres undefined)	G9a block 56µM, BAZ2B inh inconclusive
O=C(NC1CCCCCC1)C1CCN(C(=O)N2CCOc3ccc(Cl)cc32)CC1	G9a block 7.9µM, JMJD2A Tudor inh inconclusive, BAZ2B inh inconclusive (no result: Sfp PPTase inh)
C/C(Cn1cnc([N+](=O)[O-])n1)=N\NC(=O)c1cccnc1	JMJD2A Tudor inh inconclusive
O=C(CSc1nnc(-c2cccnc2)n1-c1ccc(F)cc1)NCc1ccc2c(c1)OCO2	none
CCOc1ccccc1N1C(=O)CC(Sc2ncccc2C(=O)O)C1=O (centres undefined)	G9a block inconclusive
Cc1ccc(NC2=NCC(=O)N2Cc2cccs2)cc1C	BAZ2B inh 79µM
CN1C(=O)C2(c3ccccc31)N(c1cccc(F)c1)C(=O)CS2(=O)=O (centres undefined)	G9a block 16µM (no result: Sfp PPTase inh)
COc1cc(C(=O)Nc2nc(C)c(Cc3ccc4c(c3)OCO4)s2)cc(OC)c1OC	HP1b chromo inh inconclusive, G9a block 3.98µM, JMJD2A Tudor inh inconclusive
C=CCOc1ccc(C2NC(=S)NC3=C2CCc2ccccc23)cc1 (centres undefined)	G9a block 22µM, JMJD2A Tudor inh inconclusive, BAZ2B inh inconclusive
Cc1ccccc1C(=O)NCC(=O)NCC1(N2CCOCC2)CCCCC1	none (no result: Sfp PPTase inh)
O=C(Nc1ccccc1Cl)[C@H](CSCc1ccccc1)N1Cc2ccccc2C1=O	none (no result: Sfp PPTase inh)
CCOC(=O)C1CCN(Cc2ccc(OCc3ccccc3)c(OC)c2)CC1	G9a block 50.1µM
CC(C)Cn1[nH]c2c3c(ccc2c1=O)C(=O)c1ccccc1C3=O	G9a block inconclusive, BAZ2B inh 10µM
CSCCC1NC2(C(=O)Nc3c2ccc(Cl)c3C)[C@@H]2C(=O)N(C3CCCC3)C(=O)[C@H]12 (some centres undefined)	G9a block inconclusive, JMJD2A Tudor inh inconclusive, BAZ2B inh inconclusive
O=C(O)c1c2ccccc2cc2ccccc12	none (no result: HP1b chromo inh, G9a block, JMJD2A Tudor inh, BAZ2B inh)
CC(=O)Nc1cccc(NC(=O)Cc2cccs2)c1	G9a block 79µM, BAZ2B inh inconclusive
COc1cc(/C=C2/C(=O)ON=C2C)cc(Cl)c1O	G9a block 35µM, BAZ2B inh 56µM
Cc1ccc(C(C)C)cc1S(=O)(=O)NCc1ccccn1	none
CCOC(=O)C(=N/O)/C(C)=N/NC(C)=O	G9a block 7.08µM, Sfp PPTase inh inconclusive
COc1cccc(-c2noc(CCC(=O)N3CCN(c4cc(C)ccc4C)CC3)n2)c1	none (no result: G9a block, Sfp PPTase inh, BAZ2B inh)
COc1cccc(N2CCN(C(=O)c3oc4ccccc4c3NC(=O)CCc3cc(OC)no3)CC2)c1	G9a block 56µM, JMJD2A Tudor inh inconclusive, BAZ2B inh inconclusive
Cc1ccc(C)n1-c1ccc(C(=O)N/N=C/c2ccncc2)cc1	HP1b chromo inh inconclusive, JMJD2A Tudor inh 79µM (no result: BAZ2B inh)
O=C(CN1CC(=O)Oc2ccccc21)OCC(=O)c1ccc(Br)cc1	JMJD2A Tudor inh 20µM (no result: G9a block, Sfp PPTase inh, BAZ2B inh)
CCN(CC)CCN(C(=O)c1ccc(Br)s1)c1nc2cc3c(cc2s1)OCCO3	G9a block 50.1µM (no result: BAZ2B inh)
Cn1nnnc1Sc1ncnc2scc(-c3cccc(Cl)c3)c12	none (no result: HP1b chromo inh, G9a block, Sfp PPTase inh, BAZ2B inh)
Cc1[nH]n2c(=O)cc(C(C)C)nc2c1-c1ccccc1	none
c1ccc(-c2nc3nc4ccccc4nc3n2CC2CCCO2)cc1 (centres undefined)	none
COc1ccc(O)c(/C=N/NS(=O)(=O)c2ccc(C)cc2)c1	none
Cc1ccc(NC(=O)CNCc2cccs2)cc1Br	HP1b chromo inh 50.1µM, G9a block 17.8µM, JMJD2A Tudor inh 1.26µM, BAZ2B inh 39.8µM
O=C(O)CSc1nnc(CSc2nc3ccccc3s2)n1-c1ccccc1	G9a block 35µM
CCCn1c(SCC(=O)c2cc(OC)ccc2OC)nnc1C(C)C	G9a block 50µM, JMJD2A Tudor inh 79µM
Cc1ccc(C(=O)c2c(NC(=O)c3cccnc3)sc3c2CCCC3)cc1	G9a block inconclusive, JMJD2A Tudor inh 56.2µM, Sfp PPTase inh inconclusive, BAZ2B inh inconclusive
Cc1ccc2c(c1)c1c(n2CC(O)Cn2c(C)nc3ccccc32)CCCC1 (centres undefined)	JMJD2A Tudor inh inconclusive
Cc1n(CC(O)COC2CCCCC2)c2ccccc2[n+]1C (centres undefined)	G9a block inconclusive, JMJD2A Tudor inh 79.4µM
CC1(C)S/C(=N/N=C/c2cccs2)NC1=O	none
CCn1c(SCC(=O)Nc2cc(C)on2)nnc1-c1ccccc1	none
CN1CCc2c(sc(NC(=O)CS(=O)(=O)c3ccccc3)c2C(N)=O)C1	G9a block 50µM (no result: Sfp PPTase inh)
COc1ccc(CN(Cc2ccccc2)C(=O)c2ccncc2)cc1COc1ccc(NC(C)=O)cc1	JMJD2A Tudor inh inconclusive (no result: G9a block, Sfp PPTase inh, BAZ2B inh)
CCOc1cc(/C=C2/N=C(C)C(C(=O)OC)=C2O)ccc1O	G9a block 44.7µM
O=C(Nc1ccccc1C(=O)Nc1ccccc1)c1ccccc1Br	none (no result: G9a block, Sfp PPTase inh, BAZ2B inh)
O=C1CCC/C1=C/Nc1ccc2c(c1)OCO2	G9a block inconclusive, BAZ2B inh inconclusive
N#Cc1nc(-c2ccc(OCc3ccccc3)cc2)oc1N1CCC(C(N)=O)CC1	none
COc1ccc(Nc2nc(NCc3ccco3)nc(N/N=C/c3ccccc3F)n2)cc1	HP1b chromo inh inconclusive, JMJD2A Tudor inh 50µM, BAZ2B inh inconclusive
CCC(C)C(=O)Nc1nc(C)c(-c2csc(Nc3cc(OC)ccc3OC)n2)s1 (centres undefined)	G9a block 22µM, JMJD2A Tudor inh 50µM, BAZ2B inh 50µM
Cc1cccc(N=Cc2[nH]c3ccc(Br)c(Cl)c3c2O)c1	HP1b chromo inh inconclusive, G9a block 10µM, JMJD2A Tudor inh inconclusive
Cc1ccc(CN2C(=O)C(C)Nc3ncnc(N4CCN(c5ccccn5)CC4)c32)cc1 (centres undefined)	JMJD2A Tudor inh 79µM, BAZ2B inh inconclusive (no result: Sfp PPTase inh)
Cc1cccc(N2C(=O)CC(Sc3ccccc3C(=O)O)C2=O)c1 (centres undefined)	G9a block inconclusive, JMJD2A Tudor inh 44.7µM, Sfp PPTase inh 56.2µM
O=C1c2ccccc2C(=O)N1CCc1nc2ccccc2c(=O)n1Cc1ccco1	Sfp PPTase inh 50µM
